The text below walks through data of PubChem BioAssay (Tox21).

Results filed as inconclusive are left out. Unmarked numbers belong to inactive results. Calls of active or inactive are those of the source. Calls come from the whole dose curve; as a rule, active = well fitted cell-killing curve with a large enough effect in the repeat runs; inconclusive = weak or mixed curves; inactive = flat fitted curve, though single readings scatter.
% is set by controls: 0 for no effect and ±100 for the full control effect.

The experiment can be described thus: qHTS assay to identify small molecule antagonists of the TGF-beta/Smad signaling pathway - cell viability counter screen (AID 1346824). Note: nearly all actives have a fitted effect of over 50% in size. The conditions noted are these: SBE-bla HEK293T viability, CellTiter-Glo luminescence; series mostly up to 76.8 µM. The source says:
U.S. Tox21 Program National Center for Advancing Translational Sciences [NCATS] NIH Chemical Genomics Center [NCGC] U.S. Environmental Protection Agency [EPA] National Institutes of Environmental Health Sciences [NIEHS] National Toxicology Program [NTP] U.S. Food and Drug Administration [FDA] Tox21 Assay Overview: Transforming growth factor beta (TGF-beta) superfamily consists of a large number of structurally related dimeric proteins that act as hormones or local mediators in regulating a wide range of biological functions. This superfamily includes TGF-betas themselves, the bone morphogenetic proteins (BMPs) and the activins. These ligands induce oligomerization of serine/threonine receptor kinases and phosphorylate the cytoplasmic signaling molecules of Smad protein family. CellSensor SBE-bla HEK 293T cell line (Life Technologies, Carlsbad, CA), responsive to TGF-beta was used to screen Tox21 10K compound library for identification of agonists/antagonists of the Smad signaling pathway. This cell line contains a beta-lactamase reporter gene under control of the Smad binding element (SBE) stably integrated into HEK 293T cells. Also cytotoxicity of the compounds was tested in parallel by measuring the cell viability using CellTiter-Glo assay system in the same wells.
Tox21 Assay Protocol Summary: SBE-bla HEK 293T cells were dispensed at 4,000/well in 5 uL of assay medium into black wall/clear-bottom 1536-well plates using a Multidrop Combi (ThermoFisher Scientific, Waltham, MA) dispenser. After the assay plates were incubated at 37 C and 5% CO2 for an overnight, 23 nL of compounds dissolved in DMSO, positive controls or DMSO only was transferred to the assay plate by a Pintool station (Kalypsys, San Diego, CA). Compound transfer was followed by the addition of 1 uL of 0.25 ng/mL TGF-beta1 or assay buffer using two separate tips of Flying Reagent Dispenser (FRD, Aurora Discovery, San Diego, CA). The assay plates were incubated at 37 C and 5% CO2 for 5 hr. One uL of LiveBLAzer B/G FRET substrate (Life Technologies) was added using a Flying Reagent Dispenser (FRD, Aurora Discovery, San Diego, CA) and the plates were incubated at room temperature for 2 hr. Fluorescence intensity (405 nm excitation, 460 nm and 530 nm emissions) was measured using an Envision plate reader (PerkinElmer, Shelton, CT). For cytotoxicity read, 4 uL of CellTiter-Glo reagent (Promega Corporation, Madison, WI) was added to each well of the assay plates using FRD. After 30 min incubation at room temperature, the luminescence intensity was measured using ViewLux plate reader (PerkinElmer).
In general terms: Quantitative high-throughput screening tests each substance at several concentrations.
With `CCc1c(C)[nH]c2c1C(=O)C(CN1CCOCC1)CC2` (stereo not given), the outcome was inactive.
As to `Cc1ccc(NC(=O)c2ccc(CN3CCN(C)CC3)cc2)cc1Nc1nccc(-c2cccnc2)n1`, the call was inactive.
On the same count and under the same terms, under `Nc1ncnc2c1ncn2[C@@H]1O[C@H](CO)[C@@H](O)[C@H]1O` stands “inactive”.
On the same count and under the same terms, the entry for `CC(C)(C)c1ccc(CCC=O)cc1` is “inactive”; for `CCCCCCCCC(=O)OCC(C)OC(=O)CCCCCCCC` (stereo not given) it is “inactive”.
Take `CC(C)(Cc1c[nH]c2ccccc12)NCC(O)COc1ccccc1C#N` (stereo not given): the compound was classed as inactive.
Same read-out and setting: under `CCC1=C(C)CN(C(=O)NCCc2ccc(S(=O)(=O)NC(=O)NC3CCC(C)CC3)cc2)C1=O` (stereo not given) stands “inactive”; under `CC(C)Cc1nccs1`, “inactive”; under `CC1(C)CC(=O)CC(C)(C)N1`, “inactive”.
For `O=[N+]([O-])c1ccccc1CCO`, the compound was classed as inactive.
Still for that read-out and setting: the entry for `CC(=O)Nc1cccc(N)c1` is “inactive”; for `C[C@H](CN1CCCC1)C(=O)c1ccc(C(F)(F)F)cc1` it is “inactive”; for `O=C(Nc1ccccc1)c1cc([N+](=O)[O-])ccc1Cl` it is “inactive”.
Regarding `CCOC(=O)CC(O)(CC(=O)OCC)C(=O)OCC`, the call was inactive.
On to `Cc1c(Cl)cccc1Nc1ccccc1C(=O)O`, for which the compound was classed as inactive.
On the same count and under the same terms, under `OCC(O)c1ccccc1` (stereo not given) stands “inactive”.
Still for that read-out and setting: under `Cc1nc(C)c(C)nc1C` stands “inactive”.
The same measure, in the same setting: the entry for `CC(C)(C)c1cc(C=O)cc(C(C)(C)C)c1O` is “inactive”.
Regarding `CCCC(=O)OCc1ccccc1`, the compound was called inactive.
Turning to `FC1(F)C(F)(F)C(F)(F)C2(F)C(F)(C1(F)F)C(F)(F)C(F)(F)C1(F)C(F)(F)C(F)(F)C(F)(F)C(F)(F)C12F` (stereo not given), the compound was classed as inactive.
On the same count and under the same terms, the entry for `CC(C)(C)N` is “inactive”.
The same measure, in the same setting: under `O=C(OC1C[C@H]2CC[C@@H](C1)[N+]21CCCC1)C(O)(c1ccccc1)c1ccccc1` (stereo not given in full) stands “inactive”; under `CCCCCO`, “inactive”.
The same measure, in the same setting: the entry for `S=c1[nH][nH]c(=S)s1` is “inactive”; for `C[C@@H](O)[C@H]1C(=O)N2C(C(=O)O)=C(S[C@@H]3CN[C@H](CNS(N)(=O)=O)C3)[C@H](C)[C@H]12` it is “inactive”; for `CCc1ccc(C(=O)C(C)CN2CCCCC2)cc1` (stereo not given) it is “inactive”.
In the case of `COC=O`, the viability change, negative = cytotoxic is 2.71% [at 6.97 µM].
Consider `O=C(OCCOCCOCCOC(=O)c1ccccc1)c1ccccc1`, for which the compound was classed as inactive.
With `C=CC(C)(O)CC/C=C(/C)CCC=C(C)C` (stereo not given), the compound was called inactive.
Same read-out and setting: the entry for `Cc1ccc2c(Cl)cc(Cl)c(O)c2n1` is “inactive”.
For the compound `CC(C)=CCCC(C)C=O` (stereo not given), the result was inactive.
Still for that read-out and setting: under `Nc1ccc(F)cc1F` stands “inactive”.
On to `Cc1cc(C)n(CO)n1`, for which the call was inactive.
In the case of `CCCCC(CC)COCCC#N` (stereo not given), the compound was called inactive.
As for `Oc1ccc(CCNCCCCCCNCCc2ccccc2)cc1O`, the compound was classed as inactive.
Same read-out and setting: under `CC1(C)C(=O)NC(=O)N1CO` stands “inactive”; under `CCCC1CCCC(=O)O1` (stereo not given), “inactive”.
The same measure, in the same setting: the entry for `COc1ccc(/C=C/S(=O)(=O)NC(=O)c2ccc(C)cc2Cl)cc1` is “inactive”; for `CCCCCCCCCCCC(=O)OCC` it is “inactive”; for `CCCCCCCCCCCCCCCCC(=O)O` it is “inactive”.
